Data reported in PubChem BioAssay.

What was measured:
[1] = tested on: Botulinum neurotoxin type F light chain protease (Clostridium botulinum); experiment: Botulinum neurotoxin type F light chain protease inhibition, multiplex microsphere flow cytometry, validation set (AID 588459); conditions: multiplex microsphere protease substrate cleavage assay, at 10 µM, stronger effect = higher value
[2] = target: Botulinum neurotoxin type A (Clostridium botulinum) (UniProt P0DPI0); experiment: BoNT/A light chain protease inhibitors, biochemical, multiplex microsphere flow cytometry, validation set (AID 588460); conditions: at 10 µM, stronger effect = higher value
[3] = target: Lethal factor (Bacillus anthracis) (UniProt P15917); experiment: Lethal factor protease inhibitors, Bacillus anthracis, multiplex microsphere cleavage assay, validation set (AID 588461); conditions: flow cytometry, at 10 µM, stronger effect = higher value

Measured: inhibition

COc1ccc(C(=O)/C=C/c2ccc(OC(=O)c3cc(OC)c(OC)c(OC)c3)cc2)cc1
inactive: [1] 2.9% | [2] 0.3% | [3] -5%

CC(C)Cc1nc(NCCN2CCOCC2)c(C#N)c2c1COC(C)(C)C2
inactive: [1] -1.6% | [2] -0.8% | [3] -3%

Cc1ccc(-n2ncc3c(Nc4cccc(C(=O)O)c4)ncnc32)cc1
inactive: [1] 0.7% | [2] -1.1% | [3] 1.7%

O=C(CN1C(=O)c2ccccc2S1(=O)=O)Nc1ccccc1
inactive: [1] 2.3% | [2] 0.2% | [3] -4.6%

CCOc1ccc(CCn2c(-c3ccco3)nc3ccccc3c2=O)cc1OCC
inactive: [1] 3.5% | [2] -0.4% | [3] 11.4%

COC(=O)c1cc(OC)c(OC)c(OC)c1[N+](=O)[O-]
inactive: [1] 1.9% | [2] 0.1% | [3] -0.2%

CCOc1ncnc2c1[nH]c1ccccc12
inactive: [1] 5.6% | [2] 0.5% | [3] -0.4%

COc1ccc(-c2cc(=O)oc3cc(OC(C)C(=O)O)ccc23)cc1 (centres undefined)
inactive: [1] 0.9% | [2] 2% | [3] 9.7%

Cc1cc(C)c2c(CCl)cc(=O)oc2c1
inactive: [1] -4.3% | [2] -1.5% | [3] -3.4%

CC(=O)N1CCn2c3c(c4cc(C)ccc42)CCCC31 (centres undefined)
inactive: [1] 3.1% | [2] -0.3% | [3] -2.3%

O=C(CCc1ccccc1)Nc1ccccc1C(F)(F)F
inactive: [1] 0.7% | [2] -0.1% | [3] 0.5%

O=C(O)CCCCCCCC(=O)O
inactive: [1] 1.1% | [2] -0.8% | [3] -1.4%

COc1ccccc1C1(CC(=O)N2CCCCC2)CCOC(C(C)C)C1 (centres undefined)
inactive: [1] 1.1% | [2] -0.2% | [3] -3.3%

C[C@H](NC(=O)C1(c2ccccc2)CCN(C(=O)[C@H]2CSCN2C(=O)OC(C)(C)C)CC1)C(=O)O
inactive: [1] -0.9% | [2] -2% | [3] -10.5%

CCn1c(/C=C/c2ccccc2)nc2ccccc2c1=O
inactive: [1] 2.4% | [2] -1.7% | [3] 7.2%

O=C(Nc1ccc(N2CCOCC2)cc1)c1ccc(-c2ccccc2[N+](=O)[O-])o1
inactive: [1] -2.6% | [2] -0.9% | [3] -10.4%

c1ccc2[nH]c(-c3cscn3)nc2c1
inactive: [1] 1.2% | [2] 0.1% | [3] -4%

COc1ccc(-c2c[n+](CC(=O)OC3CC(C)CCC3C(C)C)c3n2CCC3)cc1 (centres undefined)
inactive: [1] 0.9% | [2] 0.1% | [3] -5.8%

CCn1cc(C(=O)O)c(=O)c2cnc(N3CCNCC3)nc21
inactive: [1] 0.1% | [2] 1% | [3] -7.3%

CC(C)COc1ccc(Cc2cnc(N)nc2N)cc1
inactive: [1] 5% | [2] 2% | [3] 1.9%

CC[n+]1c(C)sc2cc(C)ccc21
inactive: [1] 3.6% | [2] 1.9% | [3] -1.6%

CC(C)OC(=O)C1C(=O)CC(C)(O)C(C(=O)OC(C)C)C1c1cccc(O)c1 (centres undefined)
inactive: [1] 3.9% | [2] -0.2% | [3] -2.7%

COc1ccc(C2OC(=O)Cc3cc(OC)c(OC)cc32)cc1 (centres undefined)
inactive: [1] 3.2% | [2] 0.8% | [3] 2.9%

CCCC(=O)Nc1ncnc2c1ncn2[C@@H]1O[C@@H]2COP(=O)(O)O[C@H]2[C@H]1OC(=O)CCC
inactive: [1] -0.5% | [2] -1% | [3] -2.7%

COc1cc2cc(C(=O)O)n(C)c2c(OC)c1OC
inactive: [1] 1.3% | [2] -0.4% | [3] 1.2%

COc1ccc(S(=O)(=O)N2CCN(C(=O)COc3ccc4c(C)cc(=O)oc4c3)CC2)cc1
inactive: [1] 2.4% | [2] 0.1% | [3] -0.8%

CCOc1ccc(CC2CCC(=O)NC2=O)cc1 (centres undefined)
inactive: [1] -3% | [2] -0.5% | [3] -1.5%

O=C(NCCO)c1ccc2[nH]c3ccccc3c2c1
inactive: [1] 0.6% | [2] 0.1% | [3] 5.3%

COc1cc2c(cc1OC)C(=S)NC(C)(C)C2
inactive: [1] 2.8% | [2] -0.8% | [3] 2.9%

COCc1cc(=O)[nH]c(/N=C(\N)Nc2ccc(Oc3ccccc3)cc2)n1
inactive: [1] 3.4% | [2] 0.1% | [3] 5.6%

CCOc1ccc(C(=O)/C=C/c2cc(OC)c(OC)c(OC)c2)cc1
inactive: [1] 0.5% | [2] -0.5% | [3] 4.5%

C[C@]12C[C@H](O)[C@H]3[C@@H](CCC4=CC(=O)CC[C@@]43C)[C@@H]1CC[C@@H]2C(=O)CO
inactive: [1] 0.1% | [2] -0.6% | [3] -9.2%

CC(=O)O[C@H]1C[C@@]2(C)[C@@H](C[C@@H](O)[C@H]3[C@@]4(C)CC[C@@H](O)[C@@H](C)C4CC[C@@]32C)/C1=C(\CCC=C(C)C)C(=O)O (some centres undefined)
inactive: [1] -2.5% | [2] -0.2% | [3] 1.4%

CCOc1cc2c3c(c1)C(C)=CC(C)(C)N3C(=O)C2=O
inactive: [1] 1.1% | [2] -2.5% | [3] -4%

COc1ccccc1/C=C/C(=O)c1c2c(c(C)[nH]c1=O)CCCC2
inactive: [1] -1.3% | [2] 0.5% | [3] -5.8%

COc1cc(OC)c(-c2nc3cnccc3n2C)cc1OC
inactive: [1] -2.3% | [2] -1.9% | [3] -1.6%

CC(=O)OCC(=O)[C@H]1CC[C@H]2[C@@H]3CC=C4C[C@@H](O)CC[C@]4(C)[C@H]3CC[C@]12C
inactive: [1] -1.9% | [2] -1.3% | [3] -7.4%

CCc1cc(/C(Cc2ccccn2)=N\O)c(O)cc1O
inactive: [1] -2.8% | [2] -2.8% | [3] -5.1%

COc1ccc(N2C(=O)[C@@H]3[C@H](C2=O)[C@H]2c4ccccc4C=CN2[C@@H]3C(C)=O)cc1
inactive: [1] -2.1% | [2] -0.4% | [3] -16.8%

O=C(COc1ccc2c(-c3ccccc3)cc(=O)oc2c1)NCc1cccs1
inactive: [1] -0.2% | [2] -0.1% | [3] -6%

CC12COC3(C(=O)Nc4ccc(F)cc4)CC1CCC32C (centres undefined)
inactive: [1] 3.3% | [2] 1% | [3] -1.8%

Nc1nnc(-c2cccc(Cl)c2Cl)c(N)n1
inactive: [1] 1.3% | [2] 0.8% | [3] -5.9%

Cc1ccccc1C(OCCN(C)C)c1ccccc1 (centres undefined)
inactive: [1] 1.2% | [2] 0.7% | [3] 2.5%

COC(=O)C1=C(C)NC(C)=C(C(=O)OCCN(C)Cc2ccccc2)C1c1cccc([N+](=O)[O-])c1 (centres undefined)
inactive: [1] -2.1% | [2] -0.8% | [3] -3.7%

O=C(O)c1ccccc1O
inactive: [1] 0.4% | [2] -0.5% | [3] 2.3%

COc1ccc(C2CNC(=O)C2)cc1OC1CCCC1 (centres undefined)
inactive: [1] 7.8% | [2] -0.3% | [3] 1%

NC(=O)N1c2ccccc2CC(=O)c2ccccc21
inactive: [1] -1.1% | [2] 0.3% | [3] 0.4%

Cc1ccc(C(CC(=O)NCc2ccco2)c2ccc(OC(C)C)cc2)cc1 (centres undefined)
inactive: [1] 0.4% | [2] -1.6% | [3] -4%

COc1ccc(-c2nc(NC(C)=O)sc2-c2ccc(OC)cc2)cc1
inactive: [1] 3% | [2] 1% | [3] 2.3%

CCOC(=O)C1(Cc2cccc(Cl)c2)CCCN(C2CCN(C(C)=O)CC2)C1 (centres undefined)
inactive: [1] 9.1% | [2] 0.7% | [3] -5.1%

COc1ccccc1C(=O)Nc1cc2cc(Br)ccc2oc1=O
inactive: [1] 3.8% | [2] 1.1% | [3] 0.4%

CC1(C)C(C=C(Cl)Cl)C1C(=O)N1CCN(Cc2ccccc2)CC1 (centres undefined)
inactive: [1] -0.6% | [2] 0.8% | [3] -5.5%

COc1ccccc1-c1c(C(F)(F)F)oc2cc(OC(=O)c3ccc([N+](=O)[O-])cc3)ccc2c1=O
inactive: [1] 0.7% | [2] -0.5% | [3] 3.7%

Cc1ccccc1C(=O)Oc1ccc(Sc2ccc(O)cc2)cc1
inactive: [1] -2% | [2] -0.4% | [3] -3.8%

Cc1ccccc1NC(=O)C1c2ccccc2Oc2ccccc21
inactive: [1] 0.4% | [2] -0.3% | [3] 6.3%

CC(C)=CCC(C)(C)/C=N/NC(N)=O
inactive: [1] 1.8% | [2] 0.6% | [3] 10.3%

O=C(c1ccccc1)N1CCN(C(=O)c2ccccc2)CC1
inactive: [1] -0.3% | [2] -0.7% | [3] -0.8%

CCS(=O)(=O)Nc1cc(OC)c(OC)cc1Cc1nccc2cc(OC)c(OC)cc12
inactive: [1] 0.2% | [2] 0.4% | [3] -0.6%

C=CCc1ccccc1OCC(O)CNC(C)C (centres undefined)
inactive: [1] -1% | [2] 0.4% | [3] -6.5%

CC(C)CCNC(=O)[C@H](CC(C)C)NC(=O)[C@H]1O[C@@H]1C(=O)O
inactive: [1] -3.8% | [2] 1.5% | [3] -3%

COc1ccc(OC)c(-c2oc3ccccc3c(=O)c2O)c1
inactive: [1] 0.6% | [2] 1.3% | [3] 2.9%

Nc1[nH]c(=O)ncc1F
inactive: [1] 1.1% | [2] -0.5% | [3] 0%

CCC(=O)O[C@]1(C(=O)CCl)[C@@H](C)C[C@H]2[C@@H]3CCC4=CC(=O)C=C[C@]4(C)[C@@]3(F)[C@@H](O)C[C@@]21C
inactive: [1] -0.5% | [2] -1.2% | [3] -3.4%
